According to PubChem BioAssay (Tox21):
Several values for one entry are separate records, joined by “and”; a condition that tells them apart may be missing. Equal entries are not always repeated. Records with an inconclusive call do not appear. A call without a number means that no potency is given here. The source holds several records for some structures; these can differ, active in one and inactive in another. Activity calls are given as the source filed them. Calls follow the shape of the dose curve; as a rule, active = well fitted curve in the direction sought with a large enough effect in the repeat runs; inconclusive = weak or mixed curves; inactive = no such curve, though single readings can be large; an effect the other way counts as inactive or inconclusive.

Assays:
[1] = qHTS RealTime-Glo MT Cell Viability Assay in HEK293 cells - 16 hour (AID 1224872); also: nearly all actives have a fitted effect of over 50% in size; also: potency is read from the fitted curve at half-maximal effect
Method in brief: (§1)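 Quantitative high-throughput screen of the Tox21 10K library in HEK293: cells and RealTime-Glo reagents plated together, compound added at 5 h, luminescence monitored through 40 h at 37 C.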

[2] = qHTS RealTime-Glo MT Cell Viability Assay in HepG2 cells - 8 hour (AID 1224873); also: nearly all actives have a fitted effect of over 55% in size; also: potency is read from the fitted curve at half-maximal effect
Method in brief: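 HepG2 cells mixed with RealTime-Glo MT reagents (NanoLuc plus cell-permeant prosubstrate) were seeded at 600 cells/well, incubated 5 h at 37 C/5% CO2, then pinned with compounds in DMSO; nonlytic luminescence tracked viability during 40 h treatment.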

[3] = qHTS RealTime-Glo MT Cell Viability Assay in HEK293 cells - 40 hour (AID 1224874); details: RealTime-Glo luminescence; max response: stronger effect = lower value; also: nearly all actives have a fitted effect of over 50% in size; also: potency is read from the fitted curve at half-maximal effect
Method in brief: (§2)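 Viable HEK293 cells reduce a cell-permeant prosubstrate; the product diffuses out and is consumed by NanoLuc in the medium to give light. Compounds went in after a 5 h incubation and plates were read over the treatment course.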

[4] = A CellTox Green Cytotoxicity Assay to monitor cytotoxicity in HEK293 cells - 24 hour (AID 1224875); also: nearly all actives have a fitted effect of over 45% in size; also: potency is read from the fitted curve at half-maximal effect
Method in brief: (§3)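 Fluorescence intensity, read at 0, 8, 16, 24, 32 and 40 h of compound treatment, reflected dye binding to DNA of dead HEK293 cells; compounds (23 nL, DMSO) were added 5 h after plating cells with reagent.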

[5] = A CellTox Green Cytotoxicity Assay to monitor cytotoxicity in HepG2 cells - 16 hour (AID 1224876); also: nearly all actives have a fitted effect of over 45% in size; also: potency is read from the fitted curve at half-maximal effect
Method in brief: (§4)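 Using 1536-well format, dye-containing HepG2 suspension was seeded, allowed 5 h at 37 C/5% CO2, dosed by pintool with compounds, positive and negative controls, and imaged for fluorescence across 40 h.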

[6] = qHTS RealTime-Glo MT Cell Viability Assay in HepG2 cells - 32 hour (AID 1224877); also: nearly all actives have a fitted effect of over 55% in size; also: potency is read from the fitted curve at half-maximal effect
Method in brief: (§5)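 Compound treatment began 5 h after plating HepG2 cells (600/well) with NanoLuc luciferase and prosubstrate. Plates stayed at 37 C for 40 h; luminescence was captured at six time points, 0 h through 40 h.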

[7] = A CellTox Green Cytotoxicity Assay to monitor cytotoxicity in HepG2 cells - 24 hour (AID 1224878); also: nearly all actives have a fitted effect of over 45% in size; also: potency is read from the fitted curve at half-maximal effect
Method in brief: as §4

[8] = A CellTox Green Cytotoxicity Assay to monitor cytotoxicity in HepG2 cells - 40 hour (AID 1224879); also: nearly all actives have a fitted effect of over 40% in size; also: potency is read from the fitted curve at half-maximal effect
Method in brief: as §4

[9] = qHTS RealTime-Glo MT Cell Viability Assay in HEK293 cells - 0 hour (AID 1224880); also: top concentration of the series differs between compounds; nearly all actives have a fitted effect of over 45% in size
Method in brief: as §2

[10] = A CellTox Green Cytotoxicity Assay to monitor cytotoxicity in HepG2 cells - 0 hour (AID 1224882); also: nearly all actives have a fitted effect of over 35% in size; also: potency is read from the fitted curve at half-maximal effect
Method in brief: as §4

[11] = A CellTox Green Cytotoxicity Assay to monitor cytotoxicity in HepG2 cells - 32 hour (AID 1224883); also: nearly all actives have a fitted effect of over 50% in size; also: potency is read from the fitted curve at half-maximal effect
Method in brief: as §4

[12] = A CellTox Green Cytotoxicity Assay to monitor cytotoxicity in HEK293 cells - 8 hour (AID 1224884); also: nearly all actives have a fitted effect of over 35% in size; also: potency is read from the fitted curve at half-maximal effect
Method in brief: as §3

[13] = qHTS RealTime-Glo MT Cell Viability Assay in HepG2 cells - 16 hour (AID 1224885); also: nearly all actives have a fitted effect of over 50% in size; also: potency is read from the fitted curve at half-maximal effect
Method in brief: as §5

[14] = qHTS RealTime-Glo MT Cell Viability Assay in HEK293 cells - 24 hour (AID 1224886); also: nearly all actives have a fitted effect of over 50% in size; also: potency is read from the fitted curve at half-maximal effect
Method in brief: as §1

[15] = qHTS RealTime-Glo MT Cell Viability Assay in HEK293 cells - 8 hour (AID 1224887); also: nearly all actives have a fitted effect of over 50% in size; also: potency is read from the fitted curve at half-maximal effect
Method in brief: as §2

[16] = A CellTox Green Cytotoxicity Assay to monitor cytotoxicity in HEK293 cells - 16 hour (AID 1224888); also: nearly all actives have a fitted effect of over 35% in size; also: potency is read from the fitted curve at half-maximal effect
Method in brief: as §3

[17] = qHTS RealTime-Glo MT Cell Viability Assay in HepG2 cells - 0 hour (AID 1224889); also: nearly all actives have a fitted effect of over 50% in size
Method in brief: as §5

[18] = A CellTox Green Cytotoxicity Assay to monitor cytotoxicity in HepG2 cells - 8 hour (AID 1224890); also: nearly all actives have a fitted effect of over 45% in size; also: potency is read from the fitted curve at half-maximal effect
Method in brief: as §4

[19] = A CellTox Green Cytotoxicity Assay to monitor cytotoxicity in HEK293 cells - 32 hour (AID 1224881); also: nearly all actives have a fitted effect of over 40% in size; also: potency is read from the fitted curve at half-maximal effect
Method in brief: as §3

[20] = qHTS assay to identify small molecule antagonists of the estrogen receptor alpha (ER-alpha) signaling pathway using the BG1 cell line in the presence of 0.1 nM 17-beta-estradiol - cell viability counter screen (AID 1259241); also: nearly all actives have a fitted effect of over 40% in size
Method in brief: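 Viability in VM7Luc4E2 cells after 22 hr compound exposure under 0.1 nM 17beta-estradiol stimulation, by CellTiter-Fluor.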

## CC(=O)c1ccc(C(C)=O)cc1
[1]
  Potency: inactive
[2]
  Potency: inactive
[3]
  max response: -3.34% (inactive)
[4]
  Potency: inactive
[5]
  Potency: inactive
[6]
  Potency: inactive
[7]
  Potency: inactive
[8]
  Potency: inactive
[9]
  Potency: inactive
[10]
  Potency: inactive
[11]
  Potency: inactive
[12]
  Potency: inactive
[13]
  Potency: inactive
[14]
  Potency: inactive
[15]
  Potency: inactive
[16]
  Potency: inactive
[17]
  Potency: inactive
[18]
  Potency: inactive

## CC(CCc1ccccc1)NCC(O)c1ccc(O)c(C(N)=O)c1 (stereo unspecified)
[1]
  Potency: inactive
[2]
  Potency: inactive
[3]
  max response: 0.74% (inactive)
[4]
  Potency: inactive
[5]
  Potency: inactive
[6]
  Potency: inactive
[7]
  Potency: inactive
[8]
  Potency: inactive
[9]
  Potency: inactive
[19]
  Potency: inactive
[10]
  Potency: inactive
[11]
  Potency: inactive
[12]
  Potency: inactive
[13]
  Potency: inactive
[15]
  Potency: inactive
[16]
  Potency: inactive
[17]
  Potency: inactive
[18]
  Potency: inactive

## C=CC(C)(CCC=C(C)C)OC=O (stereo unspecified)
[1]
  Potency: inactive
[2]
  Potency: inactive
[3]
  max response: 5.29% (inactive)
[4]
  Potency: inactive
[5]
  Potency: inactive
[6]
  Potency: inactive
[7]
  Potency: inactive
[8]
  Potency: inactive
[9]
  Potency: inactive
[19]
  Potency: inactive
[10]
  Potency: inactive
[11]
  Potency: inactive
[12]
  Potency: inactive
[13]
  Potency: inactive
[14]
  Potency: inactive
[15]
  Potency: inactive
[16]
  Potency: inactive
[17]
  Potency: inactive
[18]
  Potency: inactive
[20]
  Potency: inactive

## O=c1[nH]c(=O)n([C@H]2C[C@H](O)[C@@H](CO)O2)cc1F
[1]
  Potency: inactive
[2]
  Potency: inactive
[3]
  Potency: 601 nM (active)
[4]
  Potency: inactive
[5]
  Potency: 6.01 µM (active)
[6]
  Potency: inactive
[7]
  Potency: 6.01 µM (active)
[8]
  Potency: 5.35 µM (active)
[9]
  Potency: inactive
[19]
  Potency: inactive
[10]
  Potency: 5.35 µM (active)
[11]
  Potency: 6.01 µM (active)
[12]
  Potency: inactive
[13]
  Potency: inactive
[15]
  Potency: inactive
[16]
  Potency: inactive
[17]
  Potency: inactive
[18]
  Potency: 6.01 µM (active)
[20]
  Potency: inactive

## OC/C=C/CO
[1]
  Potency: inactive
[2]
  Potency: inactive
[3]
  max response: 0.626% (inactive)
[4]
  Potency: inactive
[5]
  Potency: inactive
[6]
  Potency: inactive
[7]
  Potency: inactive
[8]
  Potency: inactive
[9]
  Potency: inactive
[19]
  Potency: inactive
[10]
  Potency: inactive
[11]
  Potency: inactive
[12]
  Potency: inactive
[13]
  Potency: inactive
[14]
  Potency: inactive
[15]
  Potency: inactive
[16]
  Potency: inactive
[17]
  Potency: inactive
[18]
  Potency: inactive
[20]
  Potency: inactive

## CCCCCCCCCCCCCC[N+](C)(C)C
[1]
  Potency: 21.1 µM (active) and 6.91 µM (active)
[2]
  Potency: 18.8 µM (active) and 54.9 µM (active) and inactive
[3]
  Potency: 3.35 µM (active) and 4.89 µM (active) and 2.13 µM (active)
[4]
  Potency: 37.6 µM (active) and 48.9 µM (active) and 26.8 µM (active)
[5]
  Potency: 16.8 µM (active) and 43.6 µM (active) and 23.9 µM (active)
[6]
  Potency: 9.44 µM (active) and 19.5 µM (active) and 23.9 µM (active)
[7]
  Potency: 10.6 µM (active) and 19.5 µM (active) and 23.9 µM (active)
[8]
  Potency: 7.5 µM (active) and 15.5 µM (active) and 19 µM (active)
[9]
  Potency: inactive
[19]
  Potency: 29.9 µM (active) and 48.9 µM (active) and 26.8 µM (active)
[10]
  Potency: inactive
[11]
  Potency: 10.6 µM (active) and 17.4 µM (active) and 21.3 µM (active)
[12]
  Potency: 47.3 µM (active) and 43.6 µM (active)
[13]
  Potency: 16.8 µM (active) and 48.9 µM (active)
[14]
  Potency: 16.8 µM (active) and 21.8 µM (active)
[15]
  Potency: 53.1 µM (active) and inactive
[16]
  Potency: 47.3 µM (active) and 48.9 µM (active) and 47.7 nM (active)
[18]
  Potency: 18.8 µM (active) and 54.9 µM (active) and inactive

## Cc1cc(C)c(/C=C2\C(=O)Nc3ccccc32)[nH]1
[1]
  Potency: inactive
[2]
  Potency: inactive
[3]
  max response: -3.94% (inactive)
[4]
  Potency: 10.7 µM (active)
[5]
  Potency: 16.9 µM (active)
[6]
  Potency: inactive
[7]
  Potency: 19 µM (active)
[8]
  Potency: 19 µM (active)
[9]
  Potency: inactive
[10]
  Potency: 10.7 µM (active)
[11]
  Potency: 19 µM (active)
[12]
  Potency: 16.9 µM (active)
[13]
  Potency: inactive
[14]
  Potency: inactive
[15]
  Potency: inactive
[16]
  Potency: 10.7 µM (active)
[17]
  Potency: inactive
[18]
  Potency: 19 µM (active)

## CCC(COC(=O)CCS)(COC(=O)CCS)COC(=O)CCS
[1]
  Potency: inactive
[2]
  Potency: inactive
[3]
  max response: 0.669% (inactive)
[4]
  Potency: inactive
[5]
  Potency: inactive
[6]
  Potency: inactive
[7]
  Potency: inactive
[8]
  Potency: inactive
[9]
  Potency: inactive
[19]
  Potency: inactive
[10]
  Potency: inactive
[11]
  Potency: inactive
[12]
  Potency: inactive
[13]
  Potency: inactive
[15]
  Potency: inactive
[16]
  Potency: inactive
[17]
  Potency: inactive
[18]
  Potency: inactive

## C=C(C)c1cccc(C(=C)C)c1
[1]
  Potency: inactive
[2]
  Potency: inactive
[3]
  max response: -0.359% (inactive)
[4]
  Potency: inactive
[5]
  Potency: inactive
[6]
  Potency: inactive
[7]
  Potency: inactive
[8]
  Potency: inactive
[9]
  Potency: inactive
[19]
  Potency: inactive
[10]
  Potency: inactive
[11]
  Potency: inactive
[12]
  Potency: inactive
[13]
  Potency: inactive
[15]
  Potency: inactive
[16]
  Potency: inactive
[17]
  Potency: inactive
[18]
  Potency: inactive
[20]
  Potency: inactive

## CCOc1ccc2ccccc2c1C(=O)N[C@@H]1C(=O)N2[C@@H]1SC(C)(C)[C@@H]2C(=O)O
[1]
  Potency: inactive
[2]
  Potency: inactive
[3]
  max response: 1.12% (inactive)
[4]
  Potency: inactive
[5]
  Potency: inactive
[6]
  Potency: inactive
[7]
  Potency: inactive
[8]
  Potency: inactive
[9]
  Potency: inactive
[19]
  Potency: inactive
[11]
  Potency: inactive
[12]
  Potency: inactive
[13]
  Potency: inactive
[14]
  Potency: inactive
[15]
  Potency: inactive
[16]
  Potency: inactive
[17]
  Potency: inactive
[20]
  Potency: inactive
